# Results as given in PubChem BioAssay (NCATS).
# Inconclusive results are not listed. Entries that show only a call come without a potency. The source made the active and inactive calls. Unless noted, the call rests on the fitted dose curve; in most records, active means well fitted curve in the direction sought with a large enough effect; inconclusive means small, poorly fitted or top-dose-only effect, or another doubt; inactive means no such curve, though single readings can be large; an effect the other way counts as inactive or inconclusive.
# Experiments:
# [1] = Confirmatory qHTS for VERO E6 Cytotoxicity Assay: Counterscreen for SARS-CoV-2 CPE Assay (AID 1508605; calls by dose curve; further: nearly all actives have a fitted effect of over 60% in size)
# [2] = Confirmatory qHTS for activators (rescue) of SARS-CoV-2 Cytopathic Effect (CPE) (AID 1508606; calls by dose curve; further: potency means the concentration at half of the fitted maximal effect; nearly all actives have a fitted effect of over 70% in size)
# [3] = OV-KATE Cancer Cell Toxicity qHTS against the NCATS CANVASS Library (AID 1347345)
# In short: (§1)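 Viability was assessed by adding CellTiter-Glo reagent to treated cultures and reading luminescence after 15min at room temperature. Treatment lasted 72 h at 37 degrees C/5% CO2, using an 11-point series on 1000 cells/well.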
# [4] = HPAF-II Cancer Cell Toxicity qHTS against the NCATS CANVASS Library (AID 1347346); further: nearly all actives have a fitted effect of over 55% in size
# In short: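 1000 HPAF-II cells/well; 4 h pre-incubation; 11-pnt compound titration; 72 h, 37 degrees C/5% CO2; CellTiter-Glo, 15 min RT; luminescence read.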
# [5] = UWB1.289 Cancer Cell Toxicity qHTS against the NCATS CANVASS Library (AID 1347347); further: nearly all actives have a fitted effect of over 60% in size
# In short: as §1
# [6] = OV-SAHO Cancer Cell Toxicity qHTS against the NCATS CANVASS Library (AID 1347348); further: nearly all actives have a fitted effect of over 55% in size
# In short: as §1
# [7] = Panc-1005 Cancer Cell Toxicity qHTS against the NCATS CANVASS Library (AID 1347349); further: nearly all actives have a fitted effect of over 60% in size
# In short: as §1
# [8] = U-118MG Cancer Cell Toxicity qHTS against the NCATS CANVASS Library (AID 1347351)
# In short: as §1
# [9] = COV-362 Cancer Cell Toxicity qHTS against the NCATS CANVASS Library (AID 1347352)
# In short: (§2)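 1000 cells/well, 4 h pre-incubation 37 °C/5% CO2; 11-pnt titration; 72 h; CellTiter-Glo 15 min RT, luminescence.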
# [10] = UWB1.289-WTBRCA1 Cancer Cell Toxicity qHTS against the NCATS CANVASS Library (AID 1347354)
# In short: as §2
# [11] = HPAF-II 24hr Apoptosis Induction qHTS against the NCATS CANVASS Library (AID 1347356)
# In short: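 500 HPAF-II cells/well; compounds in 11-pnt qHTS; 24 h, 37 C/5% CO2; Caspase-Glo 3/7 added, 15 min RT dark; luminescence read. Doxorubicin control.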
# [12] = HPAF-II 12hr Apoptosis Induction qHTS against the NCATS CANVASS Library (AID 1347358)
# In short: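 Caspase-Glo 3/7 luminescence (DEVD substrate) reports caspase activity in HPAF-II cells after 12 h compound treatment at 37 degrees C. Compounds were tested in an 11-point series. Doxorubicin served as control.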
# [13] = HEK293 24hr Apoptosis Induction qHTS against the NCATS CANVASS Library (AID 1347359)
# In short: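 HEK293 cells, 500 per well, exposed to an 11-point compound series for 24 hours at 37 degrees C. Caspase 3/7 activity read by Caspase-Glo luminescence (DEVD substrate) after 15 min at room temperature.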
# [14] = HPAF-II 18hr Apoptosis Induction qHTS against the NCATS CANVASS Library (AID 1347360)
# In short: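 Caspase-3/7 activation was measured with luminescent Caspase-Glo 3/7 reagent (15 min, RT) in HPAF-II cancer cells (500 cells/well). Before detection, cells had been treated for 18 h at 37 C with compounds (11 points).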
# [15] = HEK293 12hr Apoptosis Induction qHTS against the NCATS CANVASS Library (AID 1347361)
# In short: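 HEK293 cells (500/well, DMEM + 10% FBS) were exposed to natural products across an 11-point series for 12 hours at 37 degrees C. Caspase-3/7 activity was then measured with DEVD luciferase luminescence after 15 min at room temperature.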
# [16] = test system: NAD(P)H diaphorase (Clostridium kluyveri); test: Diaphorse counterscreen qHTS: Assay Interference Panel against the NCATS CANVASS Library (AID 1347362)
# In short: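 Clostridium kluyveri diaphorase in PBS + 0.01% Tween-20 preincubated 15 min with compounds. Resazurin and NADH then added for 5 min at room temperature in the dark; resorufin fluorescence read (ex 525, em 598).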
# [17] = target: Luciferin 4-monooxygenase (Photinus pyralis) (UniProt P08659); test: Firefly luciferase counterscreen qHTS: Assay Interference Panel against the NCATS CANVASS Library (AID 1347363)
# In short: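 Purified P. pyralis luciferase (0.04 ug/mL, 4x reagent) added to Tris-acetate buffer with 0.013 mM D-luciferin, 0.013 mM ATP and 13.3 mM Mg-acetate; compounds preincubated 15 min, then luminescence read after 5 min, RT.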
# [18] = qHTS to identify inhibitors of the type 1 interferon - major histocompatibility complex class I in skeletal muscle: primary screen against the NCATS Mechanism Interrogation Plate v5.0 (MIPE) Libary (AID 1347411); further: nearly all actives have a fitted effect of over 65% in size
# In short: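 HLA-B HiBit myoblasts, dexamethasone-free medium + 4 ng/ml IFN-b, 24 h compound, 11-pt 1:3 from 46 uM final. Readout: Nano-Glo HiBiT lytic luminescence after 10 min lysis, RT.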
# [19] = Cytotoxicity counterscreen for inhibitors of SARS-CoV-2 cell entry (AID 1645845; calls by dose curve; further: nearly all actives have a fitted effect of over 50% in size)
# In short: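 Counterscreen run in the same HEK293-ACE2 line as the pseudotyped-particle entry assay, without particles. Viability after 48 h at 37 C was read as ATP luminescence, scaled between cell-containing and cell-free wells.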
# [20] = Primary qHTS to identify inhibitors of SARS-CoV-2 cell entry (AID 1645846; calls by dose curve; further: nearly all actives have a fitted effect of over 45% in size); settings: activity change, negative = inhibition: at 57.1 µM (top of the series) unless noted
# In short: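 Entry measured by luciferase signal 48 h after adding SARS-CoV-2-S pseudotyped MLV particles to HEK293-ACE2 cells preincubated 1 h with compounds. Normalisation: bald particles and spike particles.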
# Chain of Luciferin 4-monooxygenase (Photinus pyralis) (P08659 whole entry, looked up): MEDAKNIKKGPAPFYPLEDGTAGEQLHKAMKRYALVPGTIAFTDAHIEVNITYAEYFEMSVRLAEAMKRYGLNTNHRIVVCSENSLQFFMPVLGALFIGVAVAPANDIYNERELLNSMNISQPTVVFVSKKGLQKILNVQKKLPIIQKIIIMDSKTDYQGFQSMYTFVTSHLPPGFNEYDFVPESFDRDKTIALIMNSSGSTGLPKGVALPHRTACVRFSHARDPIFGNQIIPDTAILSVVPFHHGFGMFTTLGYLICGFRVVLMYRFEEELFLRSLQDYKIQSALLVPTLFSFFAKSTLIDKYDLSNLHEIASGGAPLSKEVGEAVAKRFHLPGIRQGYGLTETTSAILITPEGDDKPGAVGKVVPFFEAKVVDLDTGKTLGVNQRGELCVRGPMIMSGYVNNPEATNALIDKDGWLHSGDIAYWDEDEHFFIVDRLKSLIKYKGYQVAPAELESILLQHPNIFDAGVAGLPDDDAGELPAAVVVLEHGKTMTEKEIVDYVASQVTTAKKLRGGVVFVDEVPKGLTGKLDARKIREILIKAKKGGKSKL
compound,measurement,setting,value
CN1CCCCC1Cn1cc(C(=O)c2cc([N+](=O)[O-])ccc2I)c2ccccc21 (configuration not stated),Potency,[1],inactive
same,Potency,[2],10 µM (active)
C/C=C1/CN2CC[C@]34C(=Nc5ccccc53)[C@@H]2C[C@@H]1[C@H]4C(=O)OC,Potency,[3],inactive
same,Potency,[4],inactive
same,Potency,[5],inactive
same,Potency,[6],inactive
same,Potency,[7],inactive
same,Potency,[8],inactive
same,Potency,[9],inactive
same,Potency,[10],inactive
same,outcome,[11],inactive
same,outcome,[12],inactive
same,Potency,[13],inactive
same,outcome,[14],inactive
same,Potency,[15],inactive
same,outcome,[16],inactive
same,outcome,[17],inactive
COc1ccc(CCNCc2ccc(OC)c3ccccc23)cc1,Potency,[1],inactive
same,Potency,[2],11.2 µM (active)
NC(=O)[C@@H](CC1CC1)[C@@H](CCC(F)(F)F)C(=O)N[C@H]1N=C(c2ccccc2)c2cccc(F)c2NC1=O,Potency,[18],inactive
same,Potency,[19],inactive
same,"activity change, negative = inhibition",[20],-2.84%
Cc1ncc(OC[C@@]2(c3cccc(F)c3)C[C@H]2C(=O)Nc2ccc(F)cn2)c(C)n1,Potency,[18],inactive
same,Potency,[19],inactive
C[C@H](Nc1ncnc2nc[nH]c12)c1nc2ccc(F)cc2c(=O)n1-c1ccccc1,"activity change, negative = inhibition",[20],-57.8%
CN1C(=O)[C@]23CC4C(C)(C)[C@@]5(C[C@@]41CN2CC[C@@]3(C)O)C(=O)Nc1c5ccc2c1OC=CC(C)(C)O2 (some centres not stated),Potency,[3],inactive
same,Potency,[4],inactive
same,Potency,[5],inactive
same,Potency,[6],inactive
same,Potency,[7],inactive
same,Potency,[8],inactive
same,Potency,[9],inactive
same,Potency,[10],inactive
same,outcome,[11],inactive
same,outcome,[12],inactive
same,Potency,[13],inactive
same,outcome,[14],inactive
same,Potency,[15],inactive
same,outcome,[16],inactive
same,outcome,[17],inactive
C/C=C(\C)C(=O)O[C@H]1CC2C(=C1C)[C@H]1OC(=O)[C@](C)(O)[C@]1(O)[C@H](OC(=O)CCC)C[C@@]2(C)OC(C)=O (some centres not stated),Potency,[2],2.2 µM (active)
CN1CN(c2ccccc2)C2(CCN(CCCC(=O)c3ccc(F)cc3)CC2)C1=O,Potency,[1],inactive
same,Potency,[2],7.08 µM (active)
C/C(=C\c1csc(C)n1)[C@@H]1C[C@@H]2O[C@@H]2CCC[C@H](C)[C@H](O)[C@@H](C)C(=O)C(C)(C)[C@@H](O)CC(=O)O1,Potency,[18],inactive
same,"activity change, negative = inhibition",[20],-70%
CC(C)C(=O)O[C@H]1[C@@H]2[C@H](C)C(=O)O[C@@H]2C[C@@H](C)[C@@H]2C=CC(=O)[C@]21C,Potency,[2],7.94 µM (active)
COc1ccc(C(C)(C)C)cc1CN[C@H]1C2CCN(CC2)[C@H]1C(c1ccccc1)c1ccccc1,Potency,[19],inactive
